From PubChem
Hits are enriched below; roughly 2.6% of the tested compounds scored in any of these assays.
OvCa metastasis: inhibitors of ovarian cancer cell adhesion and invasion in omental model. AID 1963576. 46,000 compounds, 0.1% hits. Potency, µM (titrated, usually from 45.8 µM), without a hit: at the highest dose activity change, negative = inhibition, hits mostly inhibitors. SKOV3ip1-GFP adhesion/invasion on 3D omental model, fluorescence;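 note: plate controls were DMSO wells for no effect and tomatine positive control wells for full effect; nearly all actives have a fitted effect of over 65% in size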
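A 3D layer of primary human omental fibroblasts, mesothelial cells, fibronectin and collagen I, grown 48 hr, received SKOV3ip1-GFP cells in serum-free medium plus compounds at 0.36-46 umol/L. After 2 hr RT and 16 hr 37 C, fixed adherent GFP cells were counted; normalized to DMSO and tomatine.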
S16 viability: S16 Schwann cell cytotoxicity | Potency, µM (highest dose often 57.5 µM), for the others: at the highest dose activity change, negative = cytotoxicity, most hits filed as cytotoxic | AID 1508642 | 43,000 compounds, 0.48% hits | S16 Pmp22-F2sN Schwann cells viability, CellTiter-Glo, 24 h; note: nearly all actives have a fitted effect of over 65% in size
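Used to flag compounds lowering reporter output through toxicity, this quantitative HTS measures ATP-based CellTiter-Glo luminescence in S16 Pmp22-F2sN Schwann cells after 24 h compound exposure at 37C.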
PMP22 txn: modulators of PMP22 gene transcription in S16 Schwann cells | S16 Pmp22-F2sN Schwann cells (luciferase reporters placed in the Pmp22 gene), FLuc/NLuc coincidence luminescence, 24 h | Potency, µM (doses to about 57.5 µM), inactives show top-dose activity change, negative = inhibition, hits mostly inhibitors | 43,000 compounds, 2% hits; active = clear falling dose curves in both reporters; inconclusive = both reporters move, but less clearly or upward; inactive = either reporter flat; the % is the NLuc reporter signal
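Reporter cells (S16 Pmp22-F2sN, 500–1,000 per well) exposed to compounds for 24 h, 37C, 5% CO2; lysis with FLuc read after 10 min, then Stop&Glo and NLuc read after 10 min.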
mTORC1 inh: inhibitors of mTORC1 signaling in Tsc2-/- p53-/- MEF cells. Tsc2-/- p53-/- MEF, phospho-rpS6 immunofluorescence/PI, 24 h. Potency, µM (titrated, usually from 38.3 µM), without a hit: top-dose activity change, negative = inhibition, usual class: inhibitors. 44,000 compounds, 0.78% hits. AID 493208;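 note: plate controls were DMSO for no effect and rapamycin for full effect; nearly all actives have a fitted effect of over 50% in size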
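Compounds act on Tsc2-/-, p53-/- fibroblasts carrying an empty vector for 24 h before fixation and dual staining for phospho-S6 and DNA (propidium iodide). Values are percentages of cells above a rapamycin-defined pS6/PI threshold.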
Active calls of the source: *; i = inactive; ? = inconclusive; nt = not tested or not shown. Unless noted, calls come from the whole dose curve; as a rule, active = well fitted curve in the direction sought with a large enough effect; inconclusive = small, poorly fitted or top-dose-only effect, or another doubt; inactive = no such curve, though single readings can be large; an effect the other way counts as inactive or inconclusive. Unless noted, % is set by controls: 0 for no effect and ±100 for the full control effect; potency is the fitted concentration of half-maximal effect.

SMILES | OvCa metastasis | S16 viability | PMP22 txn | mTORC1 inh
C#C[C@]1(O)CC[C@@H]2[C@@H]3CCC4=CC(=O)CC[C@@H]4[C@H]3CC[C@@]21CC | -3% | nt | nt | nt
CC(C)Oc1ccc(C(=O)N[C@H](CNC(=O)CN(C)C)Cc2ccc(-c3cn4cccc([C@H](C)O)c4n3)cc2)cc1Cl | -13% | nt | nt | nt
Cc1ccc(C)c(NC(=O)Cn2nnc(C(=O)NCc3ccccc3Cl)c2N)c1 | ? | 14µM* | ? | -4%
Cc1cc(C)c(NC(=O)C2CCN(c3nc4ccccc4n4cccc34)CC2)c(C)c1 | -4% | 10% | -18% | 15µM*
Cc1ccc(Cl)cc1Nc1nn2c(=O)c3ccc(C(=O)NC(C)c4ccccc4)cc3nc2s1 (stereo not drawn) | -40% | ? | 7.6µM* | -12%
CCCCOc1cccc(NC(=O)CSc2nnc(C)s2)c1 | i | 0% | -28% | 12%
C=CCn1c(=O)c2cnc(Nc3ccc(N4CCN(C)CC4)cc3)nc2n1-c1cccc(C(C)(C)O)n1 | 5% | nt | nt | nt
CCCCc1ccc(NS(=O)(=O)c2ccc(C)c(C(=O)N3CCN(c4cccc(C)c4C)CC3)c2)cc1 | 14% | nt | nt | nt
CCCNS(=O)(=O)Nc1ncnc(OCCOc2ncc(Br)cn2)c1-c1ccc(Br)cc1 | -13% | nt | nt | nt
CC[C@H]1OC(=O)[C@H](C)[C@@H](O[C@H]2C[C@@](C)(OC)[C@@H](O)[C@H](C)O2)[C@H](C)[C@@H](O[C@@H]2O[C@H](C)C[C@H](N(C)C)[C@@H]2O)[C@](C)(O)C[C@@H](C)CN(C)[C@H](C)[C@@H](O)[C@]1(C)O | 0% | nt | nt | nt
CC[C@@]1(O)C[C@H](O[C@H]2C[C@H](N(C)C)[C@H](O[C@H]3C[C@H](O)[C@H](O[C@H]4CCC(=O)[C@H](C)O4)[C@H](C)O3)[C@H](C)O2)c2c(cc3c(c2O)C(=O)c2c(O)cccc2C3=O)[C@@H]1C(=O)OC | 6% | nt | nt | nt
Clc1ccc(N2CCN(c3ncnc4c3nc3n4CCCC3)CC2)cc1 | 1% | ? | 14µM* | -6%
C=CCc1c(C)nc2nc(SCC(=O)Nc3ccc(C)c(C)c3)nn2c1C | -23% | ? | ? | 10µM*
Cc1ccc(C(=O)CC2(O)C(=O)N(Cc3ccccc3)c3ccc(Br)cc32)cc1 (stereo not drawn) | ? | -26% | ? | 10µM*
COc1cccc(OC)c1-c1cc(C(=O)NC2(C(=O)O)C3CC4CC(C3)CC2C4)nn1-c1ccnc2cc(Cl)ccc12 (stereo not drawn) | 13% | nt | nt | nt
Cc1ccccc1OCc1ccc(-c2nc(C#N)c(NCCCN(C)C)o2)o1 | -1% | ? | ? | 5.8µM*
CCCCN(CC)C(=O)CSc1nc2n[nH]c(C)c2c(=N)n1-c1cccc(Cl)c1 | -9% | ? | 13µM* | -3%
COc1cc(C2CC(=O)c3c([nH]c(C(=O)OC4CCCCC4)c3C)C2)cc(OC)c1OC (stereo not drawn) | ? | ? | 18µM* | ?
CCN1CCC(N(Cc2ccc(F)cc2)C(=O)Nc2ccc(C)c(F)c2)CC1 | -19% | 8% | 17% | 16µM*
CCCCN(C)CCCNC(=O)C1CCN(c2nc3ccc(CC)cc3s2)CC1 | ? | ? | ? | 18µM*
Cc1cccc(C(=O)Nc2sc3c(c2C(=O)Nc2ccccc2)CCC3)c1 | 3% | 7% | 10% | 8%
COc1ccc2c(c1)Cc1sc(NC(=O)c3cccc(Br)c3)nc1-2 | -16% | 11% | -35% | 3%
CCc1ccc(-n2c(=O)c3c4c(sc3n(Cc3ccc(F)cc3)c2=O)CCCC4)cc1 | ? | 4% | -14% | 2%
CN(C)CC=CC(=O)Nc1cc2c(Nc3ccc(F)c(Cl)c3)ncnc2cc1O[C@H]1CCOC1 | -8% | nt | nt | nt
Cc1ccc(Cn2ccn(CC(=O)Nc3c(C)cc(C)cc3C)c(=O)c2=O)cc1 | -4% | 0% | 6% | -1%
SMILES | OvCa metastasis | S16 viability | PMP22 txn | mTORC1 inh
Cc1cc(C)cc(NC(=O)Cn2nnc(C(=O)NCc3ccccc3Cl)c2N)c1 | ? | -15% | ? | -9%
Cc1c(-c2cccc3c(CCCOc4cccc5ccccc45)c(C(=O)O)n(Cc4cccnc4)c23)c(COc2ccc(N3CCN([S+](=O)([O-])N(C)C)CC3)cc2)nn1C | 0% | nt | nt | nt
Cc1c(C(=O)NCc2ccccc2)sc2nc[nH]c(=O)c12 | 16% | 0% | -38% | -8%
CO[C@H]1C[C@@H]2CC[C@@H](C)[C@@](O)(O2)C(=O)C(=O)N2CCCC[C@@H]2C(=O)O[C@H]([C@H](C)C[C@@H]2CC[C@H](OC(=O)C(C)(CO)CO)[C@H](OC)C2)CC(=O)[C@H](C)C=C(C)[C@@H](O)[C@@H](OC)C(=O)[C@H](C)C[C@H](C)C=CC=CC=C1C | 0% | nt | nt | nt
CCc1ccc(OCC(=O)N(Cc2ccc(C)cc2)Cc2ccco2)cc1 | 2% | 8% | ? | 4.1µM*
CCOC(=O)c1ccc(N2C(=O)c3n[nH]c(-c4ccco4)c3C2c2ccc(OCC)cc2)cc1 (stereo not drawn) | ? | ? | ? | 13µM*
CC(C)c1ccc(NC(=O)CSC2=Nc3ccccc3C3=NC(CCC(=O)NCc4ccc(F)cc4)C(=O)N23)cc1 (stereo not drawn) | 2% | 28µM* | ? | ?
CCCCOc1cccc(NC(=O)c2cccc(C(=O)Nc3cccc(OCCCC)c3)c2)c1 | -14% | -2% | -16% | 7.4µM*
COc1ccc(-c2n[nH]c3c2C(c2ccc(O)cc2)N(c2ccc(Br)cc2)C3=O)cc1 (stereo not drawn) | -9% | ? | ? | 15µM*
CCc1ccc2nc(N3CCN(C(=O)c4ccco4)CC3)sc2c1 | -2% | 0% | ? | -4%
CCOC(=O)c1ccc(N2C(=O)c3n[nH]c(-c4cccs4)c3C2c2cccc(F)c2)cc1 (stereo not drawn) | ? | -17% | ? | 18µM*
Cn1cc(C=CC(=O)c2cccc(F)c2)cc1C=CC(=O)NO | -1% | nt | nt | nt
CCCNC(=O)c1ccc(-n2c(-c3ccccc3)cc3c2CCCCC3)cc1 | ? | 0% | ? | -18%
c1ccc(N2CCN(c3ncnc4[nH]ncc34)CC2)cc1 | -11% | 0% | -42% | 15µM*
COc1ccc(CN2CCc3nc(N4CCN(c5ccc(F)cc5)CC4)ncc3C2)c(OC)c1OC | -12% | 16µM* | 13µM* | -2%
CN(c1ccccc1)S(=O)(=O)c1ccc(NC(=O)c2nc(S(C)(=O)=O)ncc2Cl)cc1 | i | 4.5µM* | 2.1µM* | 1.2µM*
COc1ccccc1NC(=O)c1nc(SCc2ccc(F)cc2)ncc1Cl | -6% | 11% | -27% | 0%
Cc1cn2c(-c3cn[nH]c3)cnc2c(Nc2ccc(C(=O)N3CCNCC3)cc2F)n1 | -12% | nt | nt | nt
COc1ccc(S(=O)(=O)NCC(c2ccco2)S(=O)(=O)c2cccs2)cc1F (stereo not drawn) | 7% | 13µM* | 15µM* | -5%
Cc1ccc(C)c(N2CCN(C(=O)c3cccc(-n4c(C)nc5cccnc54)c3)CC2)c1 | -2% | ? | ? | -8%
COc1ccc(Nc2cc(-c3cnc(N)nc3)nc(N3CCOCC3)n2)cn1 | -15% | nt | nt | nt
CN1CCN(C2(CNC(=O)c3ccc(C(C)(C)C)cc3)CCCCC2)CC1 | i | ? | ? | 16µM*
Cc1ccc([C@@H]2O[C@H](CO)[C@@H](O)[C@H](O)[C@@H]2O)cc1Cc1ccc(-c2ccc(F)cc2)s1 | 6% | nt | nt | nt
Cc1ccc(-n2ncc(C(=O)NCCCN3CCCCC3)c2C2CCN(C(=O)OC(C)(C)C)CC2)c(C)c1 | -16% | ? | ? | ?
CCOC(=O)Cn1c(=O)c2c(nc(N3CCOCC3)n2Cc2ccccc2)n(C)c1=O | i | 6% | -83% | 9.3µM*
